# High-throughput results: PubChem BioAssay, National Center for Advancing Translational Sciences (NCATS)
# Sampled rows, rich in hits. Any-hit rate of the full collection: about 7.5%.
# KinaseGlo FLuc: blocks Kinase-Glo luciferase, a counter-screen artifact; Q27757; Kinase-Glo luciferase, ATP luminescence, 8 min; Potency, µM (top dose mostly 38.3 µM), for the others: top-dose activity change, negative = inhibition, usual class: inhibitors; actives 0.28% (n = 200,000); further: on the % scale 0 is the no-effect control and ±100 the full control effect; nearly all actives have a fitted effect of over 60% in size
#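 Luminescence was the read-out, taken after 8-minute incubation at ambient temperature. Luciferase turned over luciferin with 10 uM ATP in imidazole pH 7.2 buffer containing KCl, MgCl2, Tween 20 and BSA.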
# ELG1 genotoxic: induces genotoxicity in HEK293T cells with luciferase-tagged ELG1. Potency, µM (highest dose often 46 µM), for inactives: at the top dose activity change, positive = activation, actives largely listed as activators. AID 504466. actives 1.3% (n = 330,000). HEK293T ELG1-luciferase reporter, luminescence, 16 h; further: % of control where 0% means no effect; nearly all actives have a fitted effect of over 60% in size
#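 HEK293T cells expressing luciferase-tagged ELG1 were treated with compound or DMSO for 16 hr at 37°C. Luciferase activity was then read after 30 min with ONE-Glo at room temperature; rising signal flags genetic stress.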
# NPC1 promoter act: NPC1 promoter activation; Huh7 NPC1 promoter luciferase reporter, 24 h; Potency, µM (top dose mostly 9.22 µM), inactives show top-dose activation, usual class: activators; actives 2.4% (n = 320,000); AID 485313; further: % of control where 0% means no effect; nearly all actives have a fitted effect of over 60% in size
#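 Huh7 cells stably carrying NPC1 promoter–luciferase, plated in Opti-MEM with 10% FBS for 2 h, were exposed to compound in DMSO for 24 h at 37 °C; luciferase reagent was added for 10 min and luminescence read.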
# SMN2 splice up: SMN2 splice variant enhancement; HEK293 SMN2-luciferase splicing reporter, luminescence, 30-36 h; Potency, µM (titrated, usually from 46.1 µM), without a hit: at the top dose activity change, positive = activation, usual class: activators; actives 2.8% (n = 210,000); further: % of control where 0% means no effect; nearly all actives have a fitted effect of over 55% in size
#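 HEK293 cells carry an SMN2 minigene-luciferase reporter in which exon 7 inclusion puts luciferase in frame. Cells were seeded at 2000 cells/well, attached for 10-12 hours, then exposed to compounds for 30-36 hours at 37C before ONE-Glo luminescence.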
# FLuc counter: inhibits or activates purified firefly luciferase, miR-21 counter-screen | P08659 | purified FLuc, Km substrates, luminescence inhibition | Potency, µM (top dose mostly 57.5 µM), for the others: at the top dose activity change, negative = inhibition, actives largely listed as inhibitors | actives 6.9% (n = 360,000) | AID 588342;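 further: plate controls were vehicle for no effect and reference inhibitor for full effect; nearly all actives have a fitted effect of over 55% in size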
# Target sequence (P08659 whole entry, looked up): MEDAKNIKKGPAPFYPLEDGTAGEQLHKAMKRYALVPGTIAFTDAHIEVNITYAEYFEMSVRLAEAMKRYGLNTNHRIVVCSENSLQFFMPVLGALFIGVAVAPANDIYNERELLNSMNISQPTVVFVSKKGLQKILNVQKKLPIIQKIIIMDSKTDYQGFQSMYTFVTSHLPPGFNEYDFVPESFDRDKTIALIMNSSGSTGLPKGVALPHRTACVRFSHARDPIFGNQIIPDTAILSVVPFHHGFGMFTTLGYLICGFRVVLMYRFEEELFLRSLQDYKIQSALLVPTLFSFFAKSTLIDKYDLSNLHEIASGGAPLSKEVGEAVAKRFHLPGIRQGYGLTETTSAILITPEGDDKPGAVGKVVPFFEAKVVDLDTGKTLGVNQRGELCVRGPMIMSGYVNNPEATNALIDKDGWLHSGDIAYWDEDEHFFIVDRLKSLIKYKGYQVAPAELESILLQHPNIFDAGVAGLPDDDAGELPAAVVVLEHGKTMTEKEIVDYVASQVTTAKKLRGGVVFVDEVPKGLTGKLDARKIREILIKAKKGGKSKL
#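 Biochemical qHTS of compounds, final roughly 60 µM downward over six points, against 10 nM purified firefly luciferase using Km concentrations of substrates (10 uM D-luciferin, 10 uM ATP) in Tris acetate pH 7.5 buffer; luminescence output.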
# Rab9 promoter act: activates the Rab9 promoter | Huh7 Rab9 promoter-luciferase reporter, luminescence, 24 h | Potency, µM (doses to about 9.22 µM), for the others: at the highest dose activation, negative = inhibition, hits mostly activators | actives 2.8% (n = 320,000); further: % of control where 0% means no effect; nearly all actives have a fitted effect of over 60% in size
#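 Steps: seed 1500 Huh7 Rab9-luc cells per well, rest 2 h at 37 °C; add compound in DMSO; incubate 24 h; add luciferase reagent, 10 min ambient; read luminescence.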
# * hit, by the source's call; ? = inconclusive; · = no result shown; [ ] = remark or other dose. The call rests on the fitted dose curve; in most records, active means well fitted curve in the direction sought with a large enough effect; inconclusive means small, poorly fitted or top-dose-only effect, or another doubt; inactive means no such curve, though single readings can be large; an effect the other way counts as inactive or inconclusive. Potency means the concentration at half of the fitted maximal effect.
SMILES,KinaseGlo FLuc,ELG1 genotoxic,NPC1 promoter act,SMN2 splice up,FLuc counter,Rab9 promoter act
COC(=O)c1cc2sccc2n1Cc1c(C)cc(C)cc1C,·,·,·,8%,7%,·
CCOC(=O)c1ccc(N/C=C2/CCCC(C)C2=O)cc1 (stereo unspecified),-12%,4.1µM*,3.2µM*,?,5.4µM*,2.5µM*
COc1cccc(C2CCCCN(C)C2=O)c1 (stereo unspecified),·,1%,-1%,·,1%,-2%
Cc1cc(N/C=C/C(=O)c2cccs2)ccc1F,-12%,2.9µM*,?,14µM*,0.95µM*,4µM*
Brc1ccc(C2Nc3cccc4cccc(c34)N2)s1,-6%,0%,20%,14%[1.84 µM],?,?
Cc1ccc(NC(=O)NCc2cccn2C)cc1C,·,?,4µM*,·,?,?
COc1ccc(OC)c(Nc2ncnc3c2cnn3-c2cccc(Cl)c2)c1,·,·,·,·,0%,·
O/N=C/c1ccc(OCc2ccccc2)c(Br)c1,0%,15µM*,19%,16µM*,7.6µM*,3.2µM*
O=C(Nc1nccs1)c1ccc(COc2ccc(Cl)cc2)o1,0%,·,·,-4%,?,·
O=C(Nc1nnc(-c2ccc(Cl)cc2)o1)c1cccc(N2C(=O)CCC2=O)c1,-1%,1%,2%,12%,12µM*,1%
NCC[C@H](O)C(=O)N[C@H]1C[C@@H](N)[C@@H](O[C@H]2O[C@@H](CN)[C@@H](O)[C@@H](O)[C@@H]2O)[C@@H](O)[C@@H]1O[C@H]1O[C@@H](CO)[C@@H](O)[C@@H](N)[C@@H]1O,1%[17.1 µM],·,·,-1%[20.6 µM],·,·
O=C(N/N=C1/CCc2ccccc21)C1CC1,-4%,?,7%,22%,?,18%
CC(=O)Nc1cccn(Cc2c(Cl)cccc2Cl)c1=O,-3%,6%,-2%,6%,-3%,0%
CCC(=O)N/C(N)=N/c1nc2ccccc2o1,·,?,4µM*,·,11µM*,1.1µM*
COc1ccccc1CNC(=O)C1CCN(c2nn3c(=O)cc(C)nc3s2)CC1,·,·,·,13%,-8%,·
O=C(NNC(=O)C1CC1)c1ccc(-c2ccccc2)cc1,-3%,7%,7%,-7%,-6%,15%
CCCN1CCC(=O)N([C@H](CSc2ccc(C)cc2)CC(C)C)CC1,·,?,4µM*,·,11µM*,?
O=C(NC(=S)Nc1ccc(CN2CCCCC2)cc1)c1cc2ccccc2o1,·,2%,3.2µM*,·,-3%,-1%
O=C(CSc1nc2cc(Cl)ccc2s1)c1ccco1,1%,18%,?,18%,?,?
Cc1ccc(C(=O)Nc2ccccc2Cl)cc1,·,?,3.2µM*,·,6.7µM*,1.6µM*
Cc1ccc(CNC(=O)C(=O)NCC2CCCN2S(=O)(=O)c2cccs2)cc1 (stereo unspecified),·,12%,2%,·,-3%,-3%
Cc1cc(C(=O)NCc2cccs2)no1,-1%,6%,0%,-2%,3%,2%
CN(C)S(=O)(=O)c1cccc(NC(=S)N(CCC#N)Cc2cccnc2)c1,6%,0%,-4%,-15%,-1%,2%
Oc1ccc(Nc2nc(-c3cccnc3)cs2)cc1,·,?,21%,·,9.5µM*,1%
O=C(Nc1ccc(Cl)c(C(F)(F)F)c1)c1ccncc1,-1%,1%,-3%,·,-6%,2%
SMILES,KinaseGlo FLuc,ELG1 genotoxic,NPC1 promoter act,SMN2 splice up,FLuc counter,Rab9 promoter act
O=C1OCCN1C(=O)[C@H]1[C@H](c2ccccc2)C(c2ccccc2)=NN1c1ccc(Br)cc1,-1%[39.9 µM],-1%,·,·,·,·
CN(Cc1ccccc1)C(=O)c1cc(-c2ccc(Br)cc2)on1,-3%,8%,9%,?,15µM*,?
Cc1cc(C)cc(C(=O)Nc2cc3c4c(c2)CC(=O)N4CCC3)c1,·,3%,-6%,·,7%,-4%
Cc1nn(-c2nc3ccccc3[nH]2)c(N)c1-c1ccc(Cl)cc1,-2%,8%,?,?,8.5µM*,3.5µM*
O=C(Nc1c(Cl)cccc1Cl)c1cc(-c2ccc3c(c2)OCO3)on1,·,·,·,15%,-22%,·
Cc1nc2ccc3nc(NC(=O)c4ccc5c(c4)OCCO5)sc3c2s1,-2%,3%,13%,-2%,?,19%
Brc1ccc(CNc2ccc3ncccc3c2)cc1,·,?,?,·,11µM*,27%
CC(C)(C)C(=O)Nc1ccc(C(=O)NCc2cccnc2)cc1,-1%,·,·,3%,?,·
Cc1ccc(NC(=O)CSc2nnc(NC(=O)NC3CCCCC3)s2)cc1,·,·,·,·,0.95µM*,·
COc1ccc(CNC(=O)CCS(=O)(=O)c2ccc3c(c2)NC(=O)CS3)cc1,·,-1%,2%,·,4%,12%
O=C1NC(c2cccc(Br)c2)=N/C1=C\c1ccco1,-5%,16%,?,-13%,11µM*,?
C=CCN(CC=C)C(=O)C1CCN(S(=O)(=O)c2ccc(N3CCCC3=O)cc2)CC1,·,1%,2%,·,1%,-7%
COc1ccc(C(=O)Nc2ccccc2C(=O)N2CCOCC2)cc1OC,·,-1%,-4%,·,-2%,-5%
CC(C)CC(=O)N1CCN(c2ccc(NC(=O)c3ccco3)cc2)CC1,·,2%,0%,·,0%,3.2µM*
O=C1OC(c2ccc(Br)cc2)=N/C1=C\N1CCCCC1,-1%,15µM*,2.2µM*,13µM*,?,2.5µM*
COc1ccc2oc(C(=O)OCC(=O)NCC3CCCO3)c(C)c2c1 (stereo unspecified),·,17%,-1%,·,?,-1%
COc1ccc(C(=O)NCC(=O)OCC(=O)Nc2cc([N+](=O)[O-])ccc2F)cc1,-3%,12%,-2%,-1%,24µM*,1%
Cc1ccc(OCC(=O)Nc2ccc3c(c2)OCO3)cc1C,0%,8%,5%,·,24µM*,16%
Cc1ccc(C(=O)O/N=C(\c2ccccc2)c2cccnc2)cc1,1%,2%,-3%,-10%,17µM*,1%
COCCC(=O)Nc1ccc2c(c1)CN(C(=O)CCSC)CC2,·,1%,-5%,·,-2%,-2%
COc1ccc(N/C=C/C(=O)c2ccc(OC)c(OC)c2)cc1,·,13%,8%,·,2.4µM*,-2%
N#C/C(=C/c1ccc(O)c(O)c1)c1nc2ccccc2[nH]1,·,18%,0%,·,6.7µM*,-5%
CN1CCCC(OC(=O)c2ccc(S(=O)(=O)N(C)C)cc2)C1 (stereo unspecified),·,3%,-1%,·,0%,-15%
CCCN1CCN(CCCNC(=O)c2ccc3c(c2)sc2nc(-c4ccc(OCC)cc4)cn23)CC1,·,·,·,-94%,11µM*,·
COc1ccccc1Nc1nnc(SCC(=O)c2cc(C)n(CC3CCCO3)c2C)s1 (stereo unspecified),-9%,-4%,-4%,-18%,?,-5%
